The source of these data is ChEMBL document CHEMBL4808148, “HDAC6 screening dataset using tau-based substrate in an enzymatic assay yields selective inhibitors and activators” (2021).

The target in experiment [1] is T1, Protein deacetylase HDAC6 (Homo sapiens) (UniProt Q9UBN7).
T1 sequence (whole entry): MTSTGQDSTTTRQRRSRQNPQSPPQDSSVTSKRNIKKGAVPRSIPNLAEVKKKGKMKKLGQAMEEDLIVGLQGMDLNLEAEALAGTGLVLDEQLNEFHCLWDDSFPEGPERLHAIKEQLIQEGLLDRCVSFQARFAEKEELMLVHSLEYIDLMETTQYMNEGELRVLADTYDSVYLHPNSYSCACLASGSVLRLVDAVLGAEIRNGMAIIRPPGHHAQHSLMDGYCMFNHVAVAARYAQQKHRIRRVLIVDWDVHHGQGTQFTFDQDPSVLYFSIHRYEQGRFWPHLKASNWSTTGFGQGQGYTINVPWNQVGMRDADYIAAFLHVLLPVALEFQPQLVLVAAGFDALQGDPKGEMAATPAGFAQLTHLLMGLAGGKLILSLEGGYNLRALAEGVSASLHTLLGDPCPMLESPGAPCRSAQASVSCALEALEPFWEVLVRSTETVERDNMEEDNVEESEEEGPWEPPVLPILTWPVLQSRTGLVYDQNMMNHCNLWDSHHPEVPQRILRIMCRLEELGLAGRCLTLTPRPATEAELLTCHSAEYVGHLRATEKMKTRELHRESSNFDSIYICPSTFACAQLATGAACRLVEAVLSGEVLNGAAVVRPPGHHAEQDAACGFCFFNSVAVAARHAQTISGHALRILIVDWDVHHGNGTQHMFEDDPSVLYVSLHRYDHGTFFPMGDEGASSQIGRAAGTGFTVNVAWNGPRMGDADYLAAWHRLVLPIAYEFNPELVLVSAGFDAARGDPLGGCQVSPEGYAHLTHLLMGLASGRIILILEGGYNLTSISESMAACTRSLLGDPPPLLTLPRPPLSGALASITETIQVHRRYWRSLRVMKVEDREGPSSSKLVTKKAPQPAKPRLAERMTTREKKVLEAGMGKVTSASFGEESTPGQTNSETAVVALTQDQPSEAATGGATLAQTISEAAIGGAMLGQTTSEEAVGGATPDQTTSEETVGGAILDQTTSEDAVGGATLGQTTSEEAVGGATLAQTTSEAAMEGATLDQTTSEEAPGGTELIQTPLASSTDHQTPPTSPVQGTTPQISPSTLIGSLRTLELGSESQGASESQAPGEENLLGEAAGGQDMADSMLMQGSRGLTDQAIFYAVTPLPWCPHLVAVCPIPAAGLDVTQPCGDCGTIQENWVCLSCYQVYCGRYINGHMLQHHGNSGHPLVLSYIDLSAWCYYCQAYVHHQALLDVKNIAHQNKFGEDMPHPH
The following applies: at 10 µM.

In experiment [2] the target is Protein deacetylase HDAC6 (Homo sapiens) (UniProt Q9UBN7). As to conditions: at 10 µM. This is another data set of the same source.

The campaign covered roughly 5,600 compounds. About 390 (7%) showed an effect of 50% or more. The entries come from a sample that favours strong results as a whole.

In general, inhibition refers to the drop in the measured response relative to a control, in per cent. In the case of `N/C(=N\C(=O)c1nc(Cl)c(N)nc1N)NCc1ccccc1`, the inhibition in experiment [1] is 25.2%.

As to `CC(C)(COP(=O)(O)OP(=O)(O)OC[C@H]1O[C@@H](n2cnc3c(N)ncnc32)[C@H](O)[C@@H]1OP(=O)(O)O)[C@@H](O)C(=O)NCCC(=O)NCCS`, the inhibition in experiment [1] was 15.2%.

Regarding `Nc1ncnc2c1ncn2[C@H]1CC[C@@H](CO)O1`, the inhibition in experiment [1] is 46%.

For the compound `CCCCc1nn(-c2ccccc2C(F)(F)F)c(=O)n1Cc1ccc(-c2ccccc2S(=O)(=O)NC(=O)c2sccc2C)cc1`, the inhibition in experiment [1] came out at 30.6%.

With `O=C(N/N=C/c1ccccc1O)c1ccccc1O`, in experiment [1], the inhibition was determined as 98.6%.

For `CCc1cc(-c2[nH]nc(C)c2-c2ccc3c(c2)OCCO3)c(O)cc1O`, in experiment [1], the inhibition amounted to 8.29%.

For `O=C(Nc1ccc([N+](=O)[O-])cc1O)Nc1ccccc1Br`, the inhibition in experiment [1] is 101%.

For the compound `c1cc(-c2sc(-c3ccncc3)c(-c3ccncc3)c2-c2ccncc2)ccn1`, the inhibition in experiment [1] is 17%.

Regarding `COc1cc2nc(N3CCC(N4CCCCC4)CC3)nc(NC3CCCCCC3)c2cc1OC`, the inhibition in experiment [1] was determined as 0.07%.

As to `O[C@@H](COc1cccc2ncccc12)CN1CCN([C@@H]2c3ccccc3[C@@H]3[C@H](c4ccccc42)C3(F)F)CC1`, the inhibition in experiment [1] was 10.7%.

Consider `CC[C@@]1(O)C(=O)OCc2c1cc1n(c2=O)Cc2cc3c([N+](=O)[O-])cccc3nc2-1`, for which the inhibition in experiment [1] came to 11.9%.

For `O=C(Nc1ccc2[nH]ccc2c1)c1ccccc1`, the inhibition in experiment [1] amounted to 89.7%.

Regarding `CNC(=O)[C@H]1O[C@@H](n2cnc3c(NCc4cccc(I)c4)ncnc32)[C@H](O)[C@@H]1O`, in experiment [1], the inhibition was determined as 9.22%.

With `N#CC(Cc1ccc(O)cc1)c1ccc(O)cc1` (centres undefined), the inhibition in experiment [1] is 21.2%.

Turning to `COc1ccc2nc3[nH]nc(C)c3c(NCCOCCO)c2c1`, the inhibition in experiment [1] worked out at 0.89%.

Take `O=C(NCCCCCCNC(=O)ON=C1CCCCC1)ON=C1CCCCC1`: the inhibition in experiment [1] stood at 40.7%.

In the case of `O=C(NO)c1ccc(O)c(O)c1`, the inhibition in experiment [1] came to 87.6%.

For the compound `Cc1cc(O)c2c(=O)c3c(O)cc(O)c4c5c(O)cc(O)c6c(=O)c7c(O)cc(C)c8c1c2c(c34)c(c78)c65`, the inhibition in experiment [1] is 85%.

In the case of `Nc1ncnc2c1ncn2[C@@H]1O[C@H](CO)C[C@H]1O`, in experiment [1], the inhibition was -9.63%.

Regarding `O=C1C=CC(=O)C2=C1C1c3ccccc3C2c2ccccc21`, in experiment [1], the inhibition was -5.86%.

Turning to `C1CCN2C[C@H]3C[C@H](CN4CCCC[C@@H]34)[C@H]2C1`, the inhibition in experiment [1] is 30.9%.

With `Cc1ccc(C(=O)Cn2c3c(sc2=N)CCCC3)cc1`, the inhibition in experiment [1] was found to be 102%.

`Nc1nc(N)c2nc(-c3ccccc3)c(N)nc2n1`: the inhibition in experiment [1] came out at 19.4%.

Take `COc1ccc2nc(NC(=O)Nc3ccccc3)sc2c1`: the inhibition in experiment [1] amounted to 109%.

For `O=C(O)C1=CCNCC1`, in experiment [1], the inhibition came to 5.63%.

For `CN[C@@H](C)[C@H]1[C@H](O)C[C@@]2(C)[C@@H]3CC[C@H]4C(C)(C)[C@@H](NC)CC[C@@]45C[C@@]35CC[C@]12C`, in experiment [1], the inhibition is -3.38%.

`O=C(Nc1ccccc1-c1cn2c(CN3CCNCC3)csc2n1)c1cnc2ccccc2n1`: the inhibition in experiment [1] amounted to 55.6%.

On to `CN1CCN2c3c(cccc31)[C@@H]1CN(CCCC(=O)c3ccc(F)cc3)CC[C@@H]12`, for which the inhibition in experiment [1] amounted to -3.09%.

As to `O=C1c2ccccc2C(Cc2ccncc2)(Cc2ccncc2)c2ccccc21`, the inhibition in experiment [1] was 3.99%.

In the case of `N[C@H](Cc1c[nH]c2ccccc12)C(=O)O`, the inhibition in experiment [1] was 12%.

With `Cc1ccccc1C(=O)c1ccc(Nc2ccc(Br)cc2N)cc1Cl`, the inhibition in experiment [1] is 3.48%.

On to `CCCCOc1ccc(C(=O)Nc2ccc(F)cc2F)cc1`, for which the inhibition in experiment [1] came to 69.8%.

With `O=C(O)C1(c2ccc(-c3ccc(Cl)c(Cl)c3)c(F)c2)CC1`, the inhibition in experiment [1] came out at 33.4%.

Take `Cn1c([N+](=O)[O-])cnc1COC(N)=O`: the inhibition in experiment [1] was determined as 2.87%.

Turning to `C=CC(=O)Nc1cccc(Oc2nc(Nc3ccc(N4CCN(C)CC4)cc3)nc3ccsc23)c1`, in experiment [1], the inhibition is 14.3%.

With `CS(=O)(=O)Nc1ccc([N+](=O)[O-])cc1Oc1ccccc1`, in experiment [1], the inhibition was 1.72%.

As for `O=C1[C@H]2CCCC[C@H]2C(=O)N1CCCCN1CCN(c2nsc3ccccc23)CC1`, in experiment [1], the inhibition was 9.58%.

On to `CCc1cccc(CC)c1NC(=O)c1nn(C)c2c1CCc1cnc(Nc3ccc(C(=O)NC4CCN(C)CC4)cc3OC(F)(F)F)nc1-2`, for which the inhibition in experiment [1] came out at -2.89%.

For `COc1cc(O)c2c(c1)C(=O)c1cc(C)cc(O)c1C2=O`, in experiment [1], the inhibition was 24.3%.

For the compound `O=C(O)c1ccccc1Nc1cccc(OCc2ccc3ccccc3n2)c1`, in experiment [1], the inhibition came out at 14.8%.

As to `Cc1ccc2nc(NCCN)c3ncc(C)n3c2c1`, the inhibition in experiment [1] was 4.14%.

Turning to `CN(C)CC/C=C1/c2ccccc2COc2ccc(CC(=O)O)cc21`, the inhibition in experiment [1] came to 2.79%.

On to `OCc1cc(C(O)CNCCCCCCOCCCCc2ccccc2)ccc1O` (centres undefined), for which the inhibition in experiment [1] is -5.85%.

Consider `O=C(O)C1CN(Cc2ccc(-c3nc4cc(Cc5ccccc5F)ccc4s3)c(F)c2)C1`, for which the inhibition in experiment [1] was determined as 12.2%.

On to `c1ccc(-c2n[nH]cc2-c2ccnc3ccccc23)nc1`, for which the inhibition in experiment [1] was found to be -5.98%.

For `Cn1ncc(Cl)c1-c1cc(C(=O)N[C@H](CN)Cc2cccc(F)c2)sc1Cl`, the inhibition in experiment [1] was -7.69%.

As to `c1ccc(NCc2ccc(CNc3ccccn3)cc2)nc1`, in experiment [1], the inhibition amounted to -9.35%.

With `O=C(O)c1ccccn1`, the inhibition in experiment [1] was determined as 12.2%.

With `CCCc1ncc(C[n+]2ccccc2C)c(N)n1`, the inhibition in experiment [1] was -5.17%.

Take `CC1(C)N=C(N)N=C(N)N1OCCCOc1cc(Cl)c(Cl)cc1Cl`: the inhibition in experiment [1] is 12%.

On to `CCCn1c(=O)[nH]c2nc(-c3ccc(S(=O)(=O)N4CCN(c5ccc(Cl)cc5)CC4)cc3)[nH]c2c1=O`, for which the inhibition in experiment [1] is 3.66%.

For `Nc1ncnc(Nc2ccc(Cl)cc2)n1`, in experiment [1], the inhibition is 74.5%.

For the compound `Cc1nc2ccc(Oc3ccc(F)cc3)cc2c(=O)n1C[C@H]1CCCN(C(C)C)C1`, in experiment [1], the inhibition is 7.87%.

Take `CN1CCN(CCCCN2C(=O)CN(/N=C/c3ccc(-c4ccc(Cl)cc4)o3)C2=O)CC1`: the inhibition in experiment [1] turned out to be -7.57%.

For `C[C@]12CCC(=O)C=C1CC[C@@H]1[C@@H]2[C@@H](O)C[C@@]2(C)[C@H]1CC[C@]2(O)C(=O)CO`, in experiment [1], the inhibition came out at 12%.

AUROTHIOGLUCOSE, CHEMBL1697725: the inhibition in experiment [2] came out at 8.56%.

`CC(=O)NC(C(=O)O)C(C)(C)SN=O` (centres undefined): in experiment [1], the inhibition is 2.51%.

Turning to `O=C(O)COc1cccc(-c2ocnc2-c2nc(-c3ccccc3)c(-c3ccccc3)o2)c1`, the inhibition in experiment [1] is -1.23%.

In the case of `C[C@H]1CC[C@@]2(OC1)O[C@H]1C[C@H]3[C@@H]4CC[C@@H]5C[C@@H](O)CC[C@]5(C)[C@H]4CC[C@]3(C)[C@H]1[C@@H]2C`, the inhibition in experiment [1] was 5.04%.

For `O=C1NC(=O)C(c2ccccc2[N+](=O)[O-])=C1Nc1ccc(O)c(Cl)c1`, the inhibition in experiment [1] turned out to be 3.99%.

For `N#Cc1cc(F)cc(-c2nc(-c3ccc(F)cn3)no2)c1`, the inhibition in experiment [1] is 83.6%.

With `CC(=O)c1cc2c(o1)C(=O)c1ccccc1C2=O`, in experiment [1], the inhibition was 25.7%.

`C[N+](C)(C)NCCC(=O)[O-]`: the inhibition in experiment [1] was 17.8%.

Take `COc1cc(N)c(Cl)cc1C(=O)CCC1CCN(CCNS(C)(=O)=O)CC1`: the inhibition in experiment [1] came to -6.48%.
